Compound activity (PubChem BioAssay)
Rows were chosen to be rich in hits. Some 1.8% of all compounds tested hit in one or more screens of this group.
rTrxR1 inhibitor – rat TrxR1 inhibition. recombinant rTrxR1, NADPH fluorescence consumption, selenite substrate. Potency, µM (doses to about 114 µM), hits mostly inhibitors. O89049. hit rate 1% among 390,000; further: nearly all actives have a fitted effect of over 65% in size
Target sequence (O89049 whole entry, looked up): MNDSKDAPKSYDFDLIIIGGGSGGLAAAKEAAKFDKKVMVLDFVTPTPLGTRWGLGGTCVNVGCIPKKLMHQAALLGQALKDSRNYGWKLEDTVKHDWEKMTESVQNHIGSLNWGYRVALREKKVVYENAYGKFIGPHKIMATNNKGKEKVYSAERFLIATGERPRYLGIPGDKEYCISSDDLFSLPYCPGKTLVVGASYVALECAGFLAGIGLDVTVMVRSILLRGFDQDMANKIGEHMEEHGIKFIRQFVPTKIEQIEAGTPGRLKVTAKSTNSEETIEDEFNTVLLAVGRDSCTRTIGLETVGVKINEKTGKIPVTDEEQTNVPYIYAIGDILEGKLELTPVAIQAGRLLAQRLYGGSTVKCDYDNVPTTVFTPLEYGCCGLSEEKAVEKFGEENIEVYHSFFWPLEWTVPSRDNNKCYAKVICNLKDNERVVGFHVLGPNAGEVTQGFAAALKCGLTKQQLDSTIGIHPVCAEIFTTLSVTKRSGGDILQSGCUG
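Rat TrxR1 (90 nM in the dispensed reagent) was pre-reduced with 400 uM NADPH for 5 min at room temperature, then incubated with compound for 15 min. After 400 uM selenite was added, NADPH fluorescence (Ex 340/Em 450 nm) was followed for 8 min.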
VDR inhibitor – vitamin D3 receptor (human) inhibition; Potency, µM, actives largely listed as inhibitors; VDR-SRC2-3 peptide fluorescence polarization, 2 h; hit rate 0.93% among 400,000; P11473
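The screen uses fluorescence polarization to detect compounds that interfere with recruitment of the SRC2-3 coactivator peptide to VDR; plates are read after 2 h at room temperature.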
TrxR1 substrate – is turned over as a substrate by rat TrxR1 | hit rate 0.01% among 390,000 | Potency, µM (top dose mostly 114 µM) | purified TrxR1 substrate turnover, NADPH consumption readout | AID 588456 | O89049; further: nearly all actives have a fitted effect of over 50% in size
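Rat TrxR1, dispensed at 90 nM, was prereduced with 400 uM NADPH (final) for 5 min at ~22 deg C, then incubated with compound 15 min before 400 uM selenite. A first-read NADPH fluorescence drop versus no-compound background flagged substrates.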
Vif-APOBEC3G blk – Vif-A3G binding inhibition; hit rate 0.076% among 410,000; Q9HC16; HeLa A3G-eYFP + Vif (tagged APOBEC3G with the HIV-1 protein that degrades it), YFP fluorescence, overnight; Potency, µM (titrated, usually from 46.1 µM), usual class: inhibitors; further: nearly all actives have a fitted effect of over 60% in size
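Read-out is eYFP fluorescence (Ex 488/Em 500-530) from Vif-expressing HeLa A3G-eYFP cells; more signal means A3G escaped Vif-mediated degradation. Cells plated overnight, compound pinned in, incubated overnight at 37 deg C.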
Vif-APOBEC3F blk – blocks the Vif interaction with APOBEC3F; HeLa A3F-eYFP + Vif (tagged APOBEC3F with the HIV-1 protein that degrades it), YFP fluorescence increase; Potency, µM (series often up to 46.1 µM); hit rate 0.2% among 390,000; further: nearly all actives have a fitted effect of over 65% in size
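HeLa cells stably expressing A3F-eYFP plus Vif, plated and incubated overnight at 37 deg C, then exposed to compounds overnight at 37 deg C. Blocked degradation read as raised yellow fluorescence (Ex 488/Em 500-530).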
Hits are given with their value; . = inactive; ? = inconclusive; / = no result given; ! = repeats disagree; [ ] = dose if it differs, or a comment. The call rests on the fitted dose curve; in most records, active means well fitted curve in the direction sought with a large enough effect; inconclusive means small, poorly fitted or top-dose-only effect, or another doubt; inactive means no such curve, though single readings can be large; an effect the other way counts as inactive or inconclusive.

SMILES	rTrxR1 inhibitor	VDR inhibitor	TrxR1 substrate	Vif-APOBEC3G blk	Vif-APOBEC3F blk
Cc1cc(/C=C2\C(=O)NC(=O)N(c3ccc(Cl)cc3)C2=O)c(C)n1-c1sc2c(c1C#N)CCCC2	50.1µM	?	.	.	.
COC1(C)CC(c2ccccc2)c2c(c3ccccc3oc2=O)O1 (configuration not stated)	/	.	/	/	/
C[C@H]1O[C@@H](O[C@H]2[C@@H](O)C[C@H](O[C@H]3[C@@H](O)C[C@H](O[C@H]4CC[C@]5(C)C6CC[C@]7(C)[C@@H](C8=CC(=O)OC8)CC[C@]7(O)C6CC[C@@H]5C4)O[C@@H]3C)O[C@@H]2C)C[C@H](O)[C@@H]1O (some centres not stated)	/	.	/	/	/
O=C1NC(=O)N(c2ccc3c(c2)OCO3)C(=O)/C1=C/c1cccs1	45µM	79µM	.	.	.
CCOc1ccc(N2C(=O)NC(=O)/C(=C\c3ccc(N4CCCCC4)o3)C2=O)cc1	.	.	.	?	?
COC(=O)/C(C)=C\CC12OC(C)(C)C3CC(C=C4C(=O)c5c(OC)c6c(c(CC=C(C)C)c5OC431)OC(C)(CCC=C(C)C)C=C6)C2=O (configuration not stated)	/	2µM	/	/	/
C=CCN1C(=O)/C(=C/c2ccc3c(c2)CCCN3CCC)C(=O)NC1=S	10µM	?	.	.	.
CCN1CCN(c2ccc([N+](=O)[O-])cc2C=C2C(=O)NC(=O)NC2=O)CC1	?	?	.	.	.
O=C1NC(=O)C(Sc2ccccc2[N+](=O)[O-])C(=O)N1	.	39.8µM	.	.	.
O=C(O)c1ccc(-c2ccc3cc(C45CC6CC(CC(C6)C4)C5)c(O)cc3c2)cc1	/	56µM	/	/	/
O=C1NC(=O)N(c2ccc3c(c2)OCO3)C(=O)/C1=C/c1ccc(N2CCCC2)o1	?	.	?	?	?
CCN1C[C@]2(COC(=O)c3ccccc3N3C(=O)CC(C)C3=O)CC[C@H](OC)[C@@]34C5C[C@@H]6[C@@H](OC)C[C@@](O)(C5[C@H]6OC)[C@](O)([C@@H](OC)C23)[C@@H]14 (some centres not stated)	/	.	/	/	/
CCCCN1C(=O)NC(=O)/C(=C/c2cnc(SC)nc2)C1=O	?	25µM	.	.	.
Cc1ccsc1/C=C1\C(=O)NC(=S)N(C)C1=O	32µM	?	.	.	?
ClCCN(CCCl)/C(=C\c1ccccc1)c1ccnc2ccccc12	?	/	.	.	/
N#Cc1ccc(CN2CCC3(CC2)CCN(C(=O)Oc2ccccc2)CC3)cc1	/	.	/	/	/
CC(=O)Oc1c2c(c(CC=C(C)C)c3c1C(=O)C1=CC4CC5C(C)(C)OC(C/C=C(\C)C(=O)O)(C4=O)[C@]15O3)OC(C)(CCC=C(C)C)C=C2 (some centres not stated)	/	1.26µM	/	/	/
Cc1c(C=C2C(=O)N(C)C(=S)N(C)C2=O)c2ccccc2n1CC(=O)NCC1CCCO1 (configuration not stated)	13µM	?	.	.	.
COc1cc2c(ccc3c4cc(OC)c(OC)cc4c[n+](C)c23)cc1O	.	.	.	.	.
COc1ccc(N2C(=O)NC(=O)/C(=C/c3cccc(OC(=O)c4cccs4)c3)C2=O)cc1Cl	10µM	?	.	.	.
CCCOCCN(C(=O)CCl)c1c(CC)cccc1CC	/	.	/	/	/
C=C1C(=O)O[C@@H]2C[C@@H](C)[C@@H]3C=CC(=O)[C@@]3(C)[C@@H](OC(=O)CC(=O)O[C@H]3[C@@H]4C(=C)C(=O)O[C@@H]4C[C@@H](C)[C@@H]4C=CC(=O)[C@]43C)[C@H]12	?	18µM	.	?	.
Cc1ccc(OCCn2cccc2/C=C2/C(=O)NC(=O)N(Cc3ccco3)C2=O)cc1	40µM	.	.	.	?
C=C1C(=O)OC2CC(C)C3C=CC(=O)C3(C)C(O)C12 (configuration not stated)	.	?	.	?	?
CC(C)(C)N1C(=O)NC(=O)/C(=C\c2ccc3c(c2)CCN3CCCCl)C1=O	?	.	.	.	.
SMILES	rTrxR1 inhibitor	VDR inhibitor	TrxR1 substrate	Vif-APOBEC3G blk	Vif-APOBEC3F blk
O[N+]1=CC=CCC1=S.On1ccccc1=S.[Zn]	/	44.7µM	/	/	/
CC1([N+](=O)[O-])COP(=O)(Nc2ccc(Cl)cc2)OC1 (configuration not stated)	.[11.4 µM]	89µM	.[11.4 µM]	.	.
COCCCn1c(=O)/c(=C/c2ccccc2OC(F)F)s/c1=C(\C#N)C(=O)NCCOC	.	.	.	.	?
CC/C=C\C[C@@H](/C=C/C=C\C/C=C\C/C=C\CCCC(=O)O)OO	/	.	/	/	/
O=C1C=CC(=O)C(Cl)=C1	/	25µM	/	/	/
Cc1cccc(N2C(=O)/C(=C/c3ccc(CN(CCC#N)S(C)(=O)=O)o3)C(=O)NC2=S)c1	7.94µM	?	.	.	.
CCCCCCCCCCCCCCC[C@@H](O)[C@@H](N)COP(=O)(O)O	/	.	/	/	/
COc1ccc2c(c[n+](C)c3c4cc5c(cc4ccc23)OCO5)c1OC	?	28µM	?	/	/
CSc1ncc(/C=C2/C(=O)NC(=O)N(C3CCCCC3)C2=O)cn1	11µM	20µM	.	.	.
O=C(Cc1ccccc1)NC(Oc1ccccc1Cl)C(Cl)(Cl)Cl (configuration not stated)	?	.	.	.	.
NCCNC[C@@H](N)CCCN=C(N)N[N+](=O)[O-]	/	.	/	/	/
c1ccc(N2CC[C@@]3(CCCNC3)C2)cc1	/	50µM	/	/	/
